Assay results from publication PMC11062922 (Nature Chemical Biology, 2023).
Like-named read-outs stand apart in the source and are kept apart here.

What was measured:
Design in all cases: species or system human, MV4-11 + K-562 + COLO205 + SK-N-BE2 + OVCAR-8
[1] = tested on: DDR1; conditions: read-out: apparent Kd, compound concentrations: 100 nM and 1000 nM (sheet 'Samples'), n = 1
[2] = tested on: DDR2; conditions: read-out: apparent Kd, compound concentrations: 100 nM and 1000 nM (sheet 'Samples'), n = 1
[3] = tested on: EPHA7; conditions: read-out: apparent Kd; compound concentrations: 100 nM and 1000 nM (sheet 'Samples'), CATDS: 8.9054165794135901E-2; n = 1
[4] = tested on: EPHB6; conditions: read-out: apparent Kd; compound concentrations: 100 nM and 1000 nM (sheet 'Samples'), CATDS: 9.7568833330596599E-2; n = 1
[5] = tested on: FLT3; conditions: read-out: apparent Kd, compound concentrations: 100 nM and 1000 nM (sheet 'Samples'), n = 1
[6] = tested on: FLT4; conditions: read-out: apparent Kd; compound concentrations: 100 nM and 1000 nM (sheet 'Samples'), CATDS: 0.353383658165352; n = 1
[7] = tested on: RET; conditions: read-out: apparent Kd, compound concentrations: 100 nM and 1000 nM (sheet 'Samples'), n = 1
[8] = tested on: DCTPP1; conditions: read-out: apparent Kd; compound concentrations:100 nM and 1000 nM (sheet 'Samples'); n = 1
[9] = tested on: JAK2; conditions: read-out: apparent Kd; compound concentrations:100 nM and 1000 nM (sheet 'Samples'); n = 1
[10] = tested on: MAPK14; conditions: read-out: apparent Kd, n = 1
[11] = tested on: MAPK8; conditions: read-out: apparent Kd; compound concentrations:100 nM and 1000 nM (sheet 'Samples'); n = 1
[12] = tested on: MAPK9; conditions: read-out: apparent Kd; compound concentrations:100 nM and 1000 nM (sheet 'Samples'); n = 1
[13] = tested on: MAPKAPK2; conditions: read-out: apparent Kd; compound concentrations:100 nM and 1000 nM (sheet 'Samples'); n = 1
[14] = tested on: NLK; conditions: read-out: apparent Kd, n = 1
[15] = tested on: PIP4K2C; conditions: read-out: apparent Kd, n = 1
[16] = tested on: HCK; conditions: read-out: apparent Kd; compound concentrations: 100 nM and 1000 nM (sheet 'Samples'), CATDS: 9.2745081986231104E-2; n = 1
[17] = tested on: IRAK3; conditions: read-out: apparent Kd, compound concentrations: 100 nM and 1000 nM (sheet 'Samples'), n = 1
[18] = tested on: LYN; conditions: read-out: apparent Kd; compound concentrations: 100 nM and 1000 nM (sheet 'Samples'), CATDS: 7.2911258996188402E-2; n = 1
[19] = tested on: MAPK11; conditions: read-out: apparent Kd; compound concentrations: 100 nM and 1000 nM (sheet 'Samples'), CATDS: 7.9880632684471306E-2; n = 1
[20] = tested on: RIPK3; conditions: read-out: apparent Kd; compound concentrations: 100 nM and 1000 nM (sheet 'Samples'), CATDS: 7.1422785641186204E-2; n = 1
[21] = tested on: TNK1; conditions: read-out: apparent Kd; compound concentrations: 100 nM and 1000 nM (sheet 'Samples'), CATDS: 0.18276083287815401; n = 1
[22] = tested on: TP53RK; conditions: read-out: apparent Kd, compound concentrations: 100 nM and 1000 nM (sheet 'Samples'), n = 1
[23] = tested on: YES1; conditions: read-out: apparent Kd; compound concentrations: 100 nM and 1000 nM (sheet 'Samples'), CATDS: 0.118526844217484; n = 1
[24] = tested on: CSNK2A1;CSNK2A3; conditions: read-out: apparent Kd; compound concentrations: 100 nM and 1000 nM (sheet 'Samples'), CATDS: 8.5666768683209493E-2; n = 1
[25] = tested on: CSNK2A2; conditions: read-out: apparent Kd; compound concentrations: 100 nM and 1000 nM (sheet 'Samples'), CATDS: 9.4804106529145699E-2; n = 1
[26] = tested on: EPHA1; conditions: read-out: apparent Kd; compound concentrations: 100 nM and 1000 nM (sheet 'Samples'), CATDS: 0.11031803480288301; n = 1
[27] = tested on: NTRK1; conditions: read-out: apparent Kd; compound concentrations: 100 nM and 1000 nM (sheet 'Samples'), CATDS: 8.3524015841862198E-2; n = 1
[28] = tested on: RIPK2; conditions: read-out: apparent Kd, compound concentrations: 100 nM and 1000 nM (sheet 'Samples'), n = 1
[29] = tested on: STK10; conditions: read-out: apparent Kd; compound concentrations: 100 nM and 1000 nM (sheet 'Samples'), CATDS: 9.3066944796260806E-2; n = 1
[30] = tested on: TGFBR2; conditions: read-out: apparent Kd, compound concentrations: 100 nM and 1000 nM (sheet 'Samples'), n = 1
[31] = tested on: CSNK1D; conditions: read-out: apparent Kd; compound concentrations: 100 nM and 1000 nM (sheet 'Samples'), CATDS: 7.6983160773696893E-2; n = 1
[32] = tested on: CSNK1E; conditions: read-out: apparent Kd; compound concentrations: 100 nM and 1000 nM (sheet 'Samples'), CATDS: 7.2450949047452695E-2; n = 1
[33] = tested on: PKN3; conditions: read-out: apparent Kd; compound concentrations: 100 nM and 1000 nM (sheet 'Samples'), CATDS: 0.57773444025704901; n = 1
[34] = tested on: SPR; conditions: read-out: apparent Kd; compound concentrations: 100 nM and 1000 nM (sheet 'Samples'), CATDS: 9.9495378731818698E-2; n = 1
[35] = tested on: TESK2; conditions: read-out: apparent Kd; compound concentrations: 100 nM and 1000 nM (sheet 'Samples'), CATDS: 7.5715174552883194E-2; n = 1
[36] = compound concentrations:100 nM and 1000 nM (sheet 'Samples')

Nc1ncnc2occ(-c3ccc(NC(=O)Nc4cccc(C(F)(F)F)c4)cc3)c12 [GW795493X]
potency estimated from few doses ([1]; CATDS: 0.13274475237022501): 0.405 µM | potency estimated from few doses ([2]; CATDS: 0.11447916272035): 0.681 µM | potency estimated from few doses [3]: 2.22 µM | potency estimated from few doses [4]: 1.35 µM | potency estimated from few doses ([5]; CATDS: 0.15949914238657301): 0.229 µM | potency estimated from few doses [6]: 0.0346 µM | potency estimated from few doses ([7]; CATDS: 0.464290470493195): 0.0216 µM

Cl.Cn1c(=O)c(Oc2ccc(F)cc2F)cc2cnc(NC3CCS(=O)(=O)CC3)nc21 [RO3308271-001]
potency estimated from few doses [8]: 1.31 µM | potency estimated from few doses [9]: 0.494 µM | potency estimated from few doses [10, 36]: 0.0165 µM | potency estimated from few doses [11]: 0.922 µM | potency estimated from few doses [12]: 0.212 µM | potency estimated from few doses [13]: 0.0133 µM | potency estimated from few doses [14, 36]: 1.22 µM | potency estimated from few doses [15, 36]: 1.31 µM

COc1cc(Nc2nccc(-c3c(-c4cccc(NC(=O)c5c(F)cccc5F)c4)nn4ncccc34)n2)cc(OC)c1OC [GSK327238A]
potency estimated from few doses ([1]; CATDS: 6.8880271318571995E-2): 1.83 µM | potency estimated from few doses [16]: 0.926 µM | potency estimated from few doses ([17]; CATDS: 7.7549132648748395E-2): 1.36 µM | potency estimated from few doses [18]: 1.58 µM | potency estimated from few doses [19]: 1.27 µM | potency estimated from few doses ([10]; compound concentrations: 100 nM and 1000 nM (sheet 'Samples'), CATDS: 7.1692025023195896E-2): 1.65 µM | potency estimated from few doses ([15]; compound concentrations: 100 nM and 1000 nM (sheet 'Samples'), CATDS: 6.71745626151799E-2): 1.96 µM | potency estimated from few doses ([7]; CATDS: 0.140384770008642): 0.45 µM | potency estimated from few doses [20]: 1.66 µM | potency estimated from few doses [21]: 0.305 µM | potency estimated from few doses ([22]; CATDS: 6.3683372655405995E-2): 2.3 µM | potency estimated from few doses [23]: 0.592 µM

COc1cc(Nc2nccc(Nc3ccc4c(C)n[nH]c4c3)n2)cc(OC)c1OC [GW612286X]
potency estimated from few doses [24]: 1.87 µM | potency estimated from few doses [25]: 1.37 µM | potency estimated from few doses [26]: 0.909 µM | potency estimated from few doses ([17]; CATDS: 0.28099060866519798): 0.122 µM | potency estimated from few doses [27]: 2.04 µM | potency estimated from few doses ([15]; compound concentrations: 100 nM and 1000 nM (sheet 'Samples'), CATDS: 8.5254217094438201E-2): 1.9 µM | potency estimated from few doses ([28]; CATDS: 0.49931357158944301): 0.0466 µM | potency estimated from few doses [29]: 1.45 µM | potency estimated from few doses ([30]; CATDS: 0.10303622443246301): 1.09 µM

COC(=O)Nc1nc2ccc(Oc3ccc(NC(=O)Nc4cccc(Cl)c4)cc3)cc2[nH]1.Cl [GW589961A]
potency estimated from few doses ([1]; CATDS: 0.527903704232491): 0.199 µM | potency estimated from few doses ([2]; CATDS: 0.19207540013006): 1.55 µM | potency estimated from few doses ([5]; CATDS: 0.237161124657183): 0.874 µM | potency estimated from few doses ([7]; CATDS: 0.213543633827599): 1.14 µM

CN(C)CCN(C)C(=O)c1cc(-c2ccncc2)c(-c2ccc(Cl)c(O)c2)o1 [SB-710397_KCGS]
potency estimated from few doses [31]: 1.4 µM | potency estimated from few doses [32]: 1.72 µM | potency estimated from few doses ([10]; compound concentrations: 100 nM and 1000 nM (sheet 'Samples'), CATDS: 9.6688337398944404E-2): 0.748 µM | potency estimated from few doses ([14]; compound concentrations: 100 nM and 1000 nM (sheet 'Samples'), CATDS: 9.9124712412078902E-2): 0.705 µM | potency estimated from few doses [33]: 0.0308 µM | potency estimated from few doses ([28]; CATDS: 0.16475470795078001): 0.247 µM | potency estimated from few doses [34]: 0.698 µM | potency estimated from few doses [35]: 1.48 µM | potency estimated from few doses ([30]; CATDS: 8.5739105668182394E-2): 1.02 µM | potency estimated from few doses ([22]; CATDS: 9.9453344807386698E-2): 0.699 µM
